Bioassay records from PubChem.
An excerpt weighted towards active compounds, which were near 0.97% of everything screened.
CCT chaperon mod = High-Throughput Screening for Modulators of Cytosolic Chaperonin Activity. activity change, % (concentration not given with the values), hits read low. 0.3% of 360,000 active. AID 651819, 2012. purified chaperonin ATPase assay, HTRF ADP detection, 30 min; in the data active = activity change below about -30%
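Enzyme 40 or 20 nM (batch-dependent) in Tris pH 7.4/KCl/MgCl2/DTT; cpd 76 uM single point; ATP 10 uM; 30 min 37 °C; Transcreener ADP HTRF detection, 30 min RT; ratio 665/615.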
Eya2 inh = qHTS Assay for Inhibitors of the Phosphatase Activity of Eya2. Protein phosphatase EYA2 (Homo sapiens), O00167. recombinant Eya2, OMFP fluorescence dephosphorylation (OMFP is methylfluorescein phosphate). Potency, µM (series often up to 76.9 µM), for the others: at the top dose activity, negative = inhibition, usual class: inhibitors. 0.006% of 330,000 active. AID 488837, 2010; active = well fitted inhibition curve with a large enough effect; inconclusive = small, poorly fitted or top-dose-only effect, or effect the other way; also: potency is read from the fitted curve at half-maximal effect
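Eya2 (0.2 uM) preincubated 10 min at ambient with compound, then OMFP substrate added at 50 uM; 10 min reaction in 50 mM HEPES pH 7.5, 50 mM NaCl, 5 uM MgCl2, 0.05% BSA, 1 mM DTT. Fluorescence read at Ex 485/Em 525 nm.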
Six1-Eya2 blk = qHTS Assay for Inhibitors of the Six1/Eya2 Interaction | activity change, % (test concentration not listed) | 0.56% of 360,000 active | Homeobox protein SIX1 (Homo sapiens) + Protein phosphatase EYA2 (Homo sapiens), … | AlphaScreen GST-Six1/His-Eya2 binding, biochemical; active compounds read low
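Homogeneous AlphaScreen proximity assay pairing GST-Six1 with His-tagged Eya2 (added as 5X mix: 250 nM and 500 nM) in 50 mM Tris pH 8.0, 300 mM NaCl, 1 mM TCEP. Glutathione donor and nickel acceptor beads; 1 h, 37 °C, dark.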
PI4K2A inh = qHTS for small molecular inhibitors of PI4K2A. purified PI4K2A, ADP-Glo luminescence, 1 h; active compounds read low. activity change, negative = inhibition, % at 76.9 µM. 0.13% of 420,000 active. AID 1346378, 2018; in the data active = activity change below about -50%; inconclusive = mostly about -30% to -49%;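 also: -100% = wells without enzyme as full effect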
Target sequence (Q9BTU6 whole entry, looked up): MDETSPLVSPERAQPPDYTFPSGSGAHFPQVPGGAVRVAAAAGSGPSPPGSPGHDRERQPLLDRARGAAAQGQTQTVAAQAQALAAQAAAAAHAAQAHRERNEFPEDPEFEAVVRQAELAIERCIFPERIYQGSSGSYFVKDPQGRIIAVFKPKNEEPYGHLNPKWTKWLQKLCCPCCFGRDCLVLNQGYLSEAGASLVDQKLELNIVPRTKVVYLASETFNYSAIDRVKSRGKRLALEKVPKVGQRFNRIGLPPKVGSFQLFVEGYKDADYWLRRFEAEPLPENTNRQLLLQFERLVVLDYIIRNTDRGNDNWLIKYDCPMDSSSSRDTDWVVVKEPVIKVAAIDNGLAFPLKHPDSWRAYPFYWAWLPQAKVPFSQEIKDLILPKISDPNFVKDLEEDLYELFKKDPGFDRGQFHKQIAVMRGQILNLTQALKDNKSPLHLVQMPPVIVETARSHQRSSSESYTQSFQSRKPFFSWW
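In this quantitative HTS, ADP production by PI4K2A was quantified luminescently after 1 h at ambient temperature; 100 microM adenosine served as plate-quality control.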
CtBP-E1A inh = qHTS Assay for Inhibitors of the CtBP/E1A Interaction. CtBP / adenovirus E1A interaction (AlphaScreen). AlphaScreen GST-E1A/His-CtBP binding, 1536-well; active compounds read low. activity change, % (no concentration beside the values). 0.49% of 340,000 active
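GST-E1A and His-tagged CtBP (125 nM each as 5X stock) were preincubated with pin-transferred compound for 2 h at 37 °C in the dark, then glutathione donor and nickel acceptor beads were added for 1 h before AlphaScreen reading.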
Numbers without * were called inactive; ? = inconclusive; . = not tested or not shown; ! = repeats disagree. Rule as the data show it, unless noted: active = activity change below about -65%; inconclusive = mostly about -30% to -63%; inactive = weaker than that. Unless noted, % is scaled to controls: 0 for no effect and ±100 for the full control effect.

SMILES	CCT chaperon mod	Eya2 inh	Six1-Eya2 blk	PI4K2A inh	CtBP-E1A inh
N#C/C(=C\c1ccc(-c2cc(Cl)ccc2Cl)o1)C(=O)Nc1cccc2ncccc12	.	5%	.	-53*	.
CC1CCN(S(=O)(=O)c2ccc(C(C)C)cc2)CC1	-3	-5%	7	5	-1
Cc1ccc(Cl)cc1NC1=C/C(=N\S(=O)(=O)c2cccs2)c2ccccc2C1=O	0	6%	-74*!	?	-78*
CN1C(=O)c2cc(NS(=O)(=O)c3cccc(F)c3)ccc2OC[C@@H]2O[C@H](CC(=O)O)CC[C@H]21	.	.	.	-7	.
CC(=O)N(CC(=O)N(C)C)c1ccccc1	.	.	.	-1	.
NC(=S)NN=C1CCCCCCCCC1	0	.	-10	0	23
COc1cc(/C=N/NC(=O)c2cccc([N+](=O)[O-])c2)cc(OC)c1O	-4	-8%	-2	5	.
O=C(NCCCN1CCOCC1)c1ccc(S(=O)(=O)Nc2cccc(C(F)(F)F)c2)cc1	-37*	-26%	-3	1	4
CC1(C(=O)NS(=O)(=O)c2ccc(Br)cc2)CCN1C(=O)CCc1ccccc1 (configuration not stated)	-79*	.	4	-3	-18
O=C(O)c1cccc(S(=O)(=O)Nc2ccc(-c3ccccc3)cc2)c1	-2	-2%	-1	-6	0
CC(N)c1csc(Nc2ncccn2)n1 (configuration not stated)	-4	.	-84*	-1	-88*
CCCCS(=O)(=O)CC(O)CSc1nc(-c2ccc(C)cc2)cc(-c2ccccc2)c1C#N (configuration not stated)	.	.	.	0	.
CCc1ccc(-c2nc(SCC(=O)NCCOC)c(-c3ccc(C)cc3)[nH]2)cc1	.	.	.	-1	.
C#CCOc1ccc(/C=C2/C(=O)N(c3ccc(S(N)(=O)=O)cc3)N=C2C)cc1OC	-3	.	-15	?	3
CC(C)(C)C1=CC(=Nc2ccccc2N)C=C(C(C)(C)C)C1=O	0	2%	-81*	-3	-79*
COc1ccc(F)cc1S(=O)(=O)n1nnc2ccccc21	-3	8%	-68*	-20	?
CN(C)c1ccc(NC(=O)CC(NCc2ccccn2)C(=O)O)cc1 (configuration not stated)	2	-6%	-92*	?	7
COc1cc(CCC(=O)OCC(=O)Nc2ccc(C(N)=O)cc2)cc(OC)c1OC	-4	6%	-7	16	-4
CN(C)c1cccc(C(=O)OCCCC(=O)c2ccc(F)cc2)c1	-38*	-5%	-26	7	-6
COc1ccc(NC(=O)c2csnn2)cc1Cl	.	.	.	0	.
COc1ccc(OC(=O)c2ccc3nsnc3c2)cc1	-48*	-13%	-9	-6	-1
COC(=O)c1cc(C)nc2c1C(=O)C(=O)C=C2N1CCOCC1	-1	-1%	-67*	-83*	-68*
CCCCC1CCC(C(=O)N2CC(=O)Nc3ccc(C)cc3C2c2ccc(F)cc2)CC1 (configuration not stated)	.	.	.	-1	.
O=C(O)c1ccc(NC2=C/C(=N/S(=O)(=O)c3cccs3)c3ccccc3C2=O)cc1	-1	.	?	-52*	?
CCN(CC)S(=O)(=O)c1ccc2c(c1)c(=O)c(C(=O)NCc1ccccc1Cl)cn2C	.	.	.	2	.
SMILES	CCT chaperon mod	Eya2 inh	Six1-Eya2 blk	PI4K2A inh	CtBP-E1A inh
CC(C)[N+](C)(C)CC(O)COc1cccc2ccccc12 (configuration not stated)	.	.	.	-4	.
O=C(NN=Cc1c(O)ccc2ccccc12)c1ccncc1	1	.	-89*	1	?
Cc1ccccc1NC(=S)c1nc2ccccc2[nH]1	-4	3%	-90*	6	-84*
Cc1ccccc1C(=O)Nc1ccc(C(=O)N2CCCC(O)c3cc(Cl)ccc32)c(C)c1 (configuration not stated)	.	.	.	1	.
CCOc1ccccc1NC(=O)c1cc(=O)c2ccc(C)cc2o1	.	.	.	1	.
Cc1ccccc1N1CCN(C(=O)c2ccccc2NC(=O)c2ccccc2C(=O)O)CC1	-66*	-3%	-14	-7	.
COCc1cc(C)nc(OCC(=O)N/N=C/c2ccccc2O)c1C#N	-7	2%	-91*	-2	-84*
COc1cc(C=C2CCC/C(=C\c3ccc(O)c(OC)c3)C2=O)ccc1O	.	.	.	2	.
COC(=O)c1ccc(Cl)cc1NC(=O)Nc1nnc(N2CCCC2)s1	.	.	.	-2	.
O=S(=O)(c1cccc(-c2nnc(-c3ccc(Br)cc3)o2)c1)N1CCCCCC1	-58*	-1%	-1	24	3
O=C1c2ccccc2-c2onc3ccc(NCc4ccco4)c1c23	-2	?	-85*	-20	-93*
CC1Sc2ccc(S(=O)(=O)N3CCC(C(=O)N(C)Cc4ccco4)CC3)cc2NC1=O (configuration not stated)	2	-2%	-5	1	1
CCc1cccc2c(CCO)c[nH]c12	.	.	.	-1	.
NS(=O)(=O)c1cc(C(=O)NN2C[C@H]3[C@H]4CCC(C4)[C@H]3C2)ccc1Cl	.	.	.	1	.
CCCNC(=O)c1ccc2c(c1)nc1n2CCCCC1	.	.	.	1	.
COc1ccc(C)cc1N=Nc1ccc(O)c2ncccc12	3	2%	-95*	-20	.
O=C(COc1cccc2cccnc12)Nc1ccccc1	-5	34%	8	-1	1
O=C(NNC(=S)Nc1ccccc1)c1cccs1	-4	10%	1	-1	5
Cn1c(=O)c2c([nH]c(=S)n2Cc2ccc(Cl)cc2)n(C)c1=O	-84*	6%	-7	2	-9
Cc1ccc(C)c(NC(=S)N(CCc2nc3cc(C)c(C)cc3[nH]2)Cc2cccnc2)c1	-58*	1%	4	1	5
CCc1ccc(S(=O)(=O)/N=C2\C=CC(=O)c3ccccc32)cc1	.	7%	.	.	.
